# Compounds with a hit are over-represented: about 9.9% of the library has one in this group of screens.
# IL1B secr inh: inflammasome signaling inhibition, IL-1 beta readout; THP-1 LPS/ATP IL-1B secretion, AlphaLISA, 16 h; active compounds read low; activity change, % at 57.5 µM; 360,000 tested, 4.7% active; AID 743279; in the data active means activity change below about -50%; inconclusive means mostly about -30% to -49%; further: on the % scale 0 is the no-effect control and ±100 the full control effect
#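 THP-1 cells pretreated 1 hr with compounds (up to 57.5 uM final), then stimulated with LPS (250 ng/mL final) plus ATP (1.25 mM final); secreted IL-1B measured by AlphaLISA after 16 hr, decreased signal indicating inhibition.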
# MCF10A rerep: induces DNA re-replication in MCF 10a normal breast cells; MCF 10A DNA re-replication, Hoechst nuclear intensity, 48 h; Potency, µM (top dose mostly 46.1 µM), inactives show at the highest dose activity, positive = re-replication, actives largely listed as activators; 350,000 tested, 2.9% active; further: potency means the concentration at half of the fitted maximal effect; % of control where 0% means no effect; nearly all actives have a fitted effect of over 50% in size
# KB-3-1 tox: kills parental KB-3-1 adenocarcinoma cells. 400,000 tested, 1.4% active. KB-3-1 viability, CellTiter-Glo ATP luminescence, 72 h. Potency, µM (series often up to 46.1 µM), usual class: cytotoxic; further: potency means the concentration at half of the fitted maximal effect; on the % scale 0 is the no-effect control and ±100 the full control effect; nearly all actives have a fitted effect of over 60% in size
#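 Cells are dispensed, compounds pinned in, plates held at 37 °C for 72 h, then CellTiter-Glo is added and luminescence read after 10 minutes. Cell line: parental KB-3-1 in phenol-red-free DMEM, 10% FBS.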
# SW480 rerep: inducers of DNA re-replication in SW480 colon cancer cells. SW480 DNA re-replication, Hoechst DNA content imaging, 48 h. Potency, µM (highest dose often 46.1 µM), without a hit: at the highest dose re-replication activation, hits mostly activators. 340,000 tested, 1.8% active. AID 624297; further: potency means the concentration at half of the fitted maximal effect; % of control where 0% means no effect; nearly all actives have a fitted effect of over 55% in size
#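 Treated cells incubate 48 hr (37 C, 5% CO2), are stained 40 min with Hoechst, and nuclear fluorescence is enumerated; a rise in nuclei with high DNA signal marks re-replication.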
# KB-V1 MDR tox: KB-V1 MDR subline cytotoxicity; 400,000 tested, 3.4% active; AID 1347076; Potency, µM (series often up to 46.1 µM), actives largely listed as cytotoxic; KB-V1 MDR cells viability, CellTiter-Glo, 72 h; further: potency means the concentration at half of the fitted maximal effect; on the % scale 0 is the no-effect control and ±100 the full control effect; nearly all actives have a fitted effect of over 60% in size
#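 KB-V1 MDR subline cells in DMEM (phenol-red free, 10% FBS) exposed to compounds in qHTS concentration series for 72 h at 37 degrees C. Viability read by CellTiter-Glo luminescence; concentration-effect curves fitted after normalization and correction.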
# An asterisk follows results filed as active; i = inactive; ? = inconclusive; · = no result given; [ ] = dose if it differs, or a comment. Unless noted, the call rests on the fitted dose curve; in most records, active means well fitted curve in the direction sought with a large enough effect; inconclusive means small, poorly fitted or top-dose-only effect, or another doubt; inactive means no such curve, though single readings can be large; an effect the other way counts as inactive or inconclusive.
SMILES,IL1B secr inh,MCF10A rerep,KB-3-1 tox,SW480 rerep,KB-V1 MDR tox
Cc1ccc(CNC(=O)C2CCCN(S(=O)(=O)c3ccc4c(c3)oc(=O)n4C)C2)cc1 (stereo unspecified),·,·,i,·,i
CCCCNc1nc(N)nc(-c2cc(Cl)ccc2O)n1,-84*,21µM*,?,?,12µM*
COc1ccc(-n2nc([N+](=O)[O-])c(=NCc3ccc4c(c3)OCO4)n2O)cc1,?,-2%,i,-1%,21µM*
Cc1ccc(-n2c(=O)c3c(c4cc(C)ccc4n3C)n(CC(=O)NCc3ccccc3)c2=O)cc1,·,·,i,·,i
CCOC(=O)N1CCC(NC(=O)c2c(C)nn(-c3cccc(C)c3)c2-n2cccc2)CC1,·,·,i,·,i
O=C(NCc1ccccc1Cl)c1ccc(Cn2cc(C(F)(F)F)ccc2=O)cc1,12,9%,i,-2%,6.5µM*
Cc1cccc(Nc2nc(NCc3ccco3)c3ccccc3n2)c1,-98*,?,?,?,15µM*
CCOc1ccccc1OC(=O)CN1C(=O)c2ccccc2C1=O,-10,7%,i,-10%,i
OC1(c2ccc(Cl)cc2)CCN(Cc2cn[nH]c2-c2ccccc2)CC1,-53*,2%,i,-3%,i
CCOc1ccc(OCC)c(NC(=O)Cn2ncc3c4ccccc4n(Cc4ccccc4)c3c2=O)c1,·,·,i,·,?
Clc1cccc(N2CCN(CCCN3CCN(c4ccccc4)CC3)CC2)c1,-53*,?,?,?,i
CCOC(=O)c1c(C)cc2c(CO)n[nH]c(=O)c2c1C,-11,·,i,·,0.82µM*
COc1ccc(NC(=S)NNC(=O)c2nnn(-c3ccccc3)c2C)cc1,-16,-66%,i,4.1µM*,18µM*
CCOC(=O)c1c(SC)n(-c2ccccc2)c(=S)n(-c2ccccc2)c1=O,15,8%,i,-7%,i
CC(C)(C)c1ccccc1OCCCCCNCCO,-53*,?,i,?,?
CSc1cccc(NC(=S)Nc2cc(C)ccc2C)c1,-12,2%,i,-1%,i
CNC(=O)C(=O)NCC1CCCN1S(=O)(=O)c1cccs1 (stereo unspecified),35,7%,i,23µM*,i
Cc1ccc(NC(=O)CCn2c(=O)[nH]c3ccsc3c2=O)cc1F,-16,20%,?,-4%,i
CN(C(=O)CSc1cc(C(=O)c2nccn2C)c2ccccc2n1)c1ccccc1,-56*,29%,?,-79%,?
CNc1nc2c(c(=O)n(C)c(=O)n2C)n1CC(O)COc1ccc(OC)cc1 (stereo unspecified),·,·,?,·,i
O=C(Nc1ccccc1Cl)Nc1ccccc1Cl,7,-3%,i,15%,i
COc1ccc(CNC(=S)N2CCN(Cc3ccccc3)CC2)cc1,-15,25%,i,?,16µM*
COc1cc(OC)c2c(-c3cccc(-c4ccc(C(C)=O)cc4)c3)cc(=O)oc2c1,55,0.65µM*,i,4.1µM*,i
CCN(CC)C(=O)CSc1nnc([C@H](Cc2c[nH]c3ccccc23)NC(=O)OC(C)(C)C)o1,11,0%,i,1%,15µM*
CCN(CC)S(=O)(=O)c1ccc(N2CCc3ccccc3C2)nc1,-101*,?,?,?,i
SMILES,IL1B secr inh,MCF10A rerep,KB-3-1 tox,SW480 rerep,KB-V1 MDR tox
COc1ccc(CCNC(=O)CN(c2ccc(C)cc2)S(=O)(=O)c2c(C)noc2C)cc1OC,-4,-5%,i,-2%,i
O=CNc1ccc2c(c1)Cc1cccc(NC=O)c1-2,17,-2%,?,1%,6.5µM*
NC(c1csc(Nc2cc(NCCCO)ncn2)n1)c1ccccc1Cl (stereo unspecified),-56*,·,i,·,i
Cc1nc([N+](=O)[O-])c(SCC(N)=O)n1Cc1ccccc1,-18,10%,i,0%,i
COc1ccc(-c2cc(C(=O)OCC(=O)N(C)C)c3ccccc3n2)cc1,-19,1%,i,-10%,i
COc1ccccc1NC(=O)CSc1nnc(-c2ccccn2)n1Cc1ccco1,-23,-182%[0.0737 µM],i,?,?
CCc1ccccc1NNC(=O)c1cc(C)on1,26,?,i,-3%,i
COc1cccc2c1OC[C@@H](CO)[C@H]2N(C)C(=O)Nc1ccc(Cl)cc1Cl,23,4%,23µM*,-4%,3.3µM*
C=CCc1ccccc1OCc1nc2ccc(C)cc2[nH]1,·,·,i,·,i
CC(C)CCSc1nc(N2CCOCC2)c2c(c1C#N)CC(C)(C)OC2,7,?,i,22%,8.2µM*
NC(Cc1ccc(C(F)(F)F)cc1)c1csc(Nc2nncc3ccccc23)n1 (stereo unspecified),-67*,·,?,·,16µM*
Cc1nn(CC(=O)Nc2ccc(S(N)(=O)=O)cc2)c(=O)c2ccccc12,23,-12%,i,-3%,i
NC(=O)c1c(NC(=O)c2cc3ccccc3o2)sc2c1CCC2,-19,?,i,?,?
Cc1ccccc1CSCCC(=O)NCCc1ccccc1,26,5%,i,-2%,i
COc1cc(OC)c2c(-c3cccc(-c4ccoc4)c3)cc(=O)oc2c1,69,7.3µM*,i,?,i
CCC(=O)Nc1ccc(N2CCN(C(=O)c3ccco3)CC2)c(Cl)c1,i,0%,i,4%,i
Cn1c(-c2ccccc2)cnc1SCC(=O)N1CCCCC1,-15,17%,i,3%,i
Cc1ccc(CN2CCN(/N=C/c3ccc(C)s3)CC2)c(C)c1,-2,-68%,i,16µM*,16µM*
CCOC(=O)C1(CCOc2ccccc2)CCN(Cc2cc(OC)c(O)c(OC)c2)CC1,0,?,i,21%,i
COc1ccc(C(=O)NC(=S)NNC(=O)c2cnccn2)cc1,23,6.5µM*,?,1%,i
Cc1cccc(O)c1C,-3,10%,i,-1%,i
Cc1ccc(Cl)cc1NC(=O)Cn1nnc2sc3c(c2c1=O)CCC(C(C)(C)C)C3 (stereo unspecified),·,·,i,·,i
CC1CCCN(Cc2cccc(Oc3ccccc3)c2)C1 (stereo unspecified),-6,-5%,i,-2%,i
